Test results published in PubChem BioAssay (EPA / NIEHS).
Records with an inconclusive call do not appear. Calls of active or inactive are those of the source. Rule for the calls: active = hit-call score of the fitted dose curve at least 0.9, where 1 is the maximum; inconclusive = response in the unintended direction; inactive = score below 0.9.

Tests used:
[1] = molecular target: Cellular tumor antigen p53 (Homo sapiens) (UniProt P04637); experiment: TOX21_p53_BLA_p2_ratio: Tox21 HCT-116 p53 Agonism Beta-lactamase Assay, Ratio, Phase 2 (AID 2283592)
Chain of Cellular tumor antigen p53 (Homo sapiens) (P04637 whole entry, looked up): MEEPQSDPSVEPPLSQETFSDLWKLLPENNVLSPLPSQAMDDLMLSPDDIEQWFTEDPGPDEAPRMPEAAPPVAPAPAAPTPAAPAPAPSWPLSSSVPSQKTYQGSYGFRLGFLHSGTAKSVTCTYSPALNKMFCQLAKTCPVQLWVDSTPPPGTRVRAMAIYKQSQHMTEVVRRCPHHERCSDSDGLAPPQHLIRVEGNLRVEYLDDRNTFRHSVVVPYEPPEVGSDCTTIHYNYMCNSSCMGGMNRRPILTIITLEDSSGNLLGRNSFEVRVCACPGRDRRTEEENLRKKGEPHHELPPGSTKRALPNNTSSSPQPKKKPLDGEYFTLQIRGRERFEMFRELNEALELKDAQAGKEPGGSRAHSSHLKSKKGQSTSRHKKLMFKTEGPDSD
How it was run: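 HCT116 p53-bla; 4000 cells/well; 5 h pre-incubation; cpd in DMSO, 217-fold dilution; 16 h 37C/5% CO2; CCF4-AM 2 h RT; Ex 405, Em 460/530 ratio; DMSO = baseline; positive fitting direction.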

[2] = TOX21_p53_BLA_p3_viability: Viability Assessment in the Tox21 HCT-116 p53 Agonism Beta-lactamase Assay, Phase 3 (AID 2283593);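 note: cells exposed to compound for 16 h before reading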
How it was run: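 Cellular ATP was quantified by CellTiter-Glo luminescence, read after 30 min at room temperature. Beforehand, HCT116 cells (4000/well) received compound 5 h post-seeding, 217-fold diluted from DMSO, then incubated 16 h at 37C.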

[3] = molecular target: Cellular tumor antigen p53 (Homo sapiens) (UniProt P04637); experiment: TOX21_p53_BLA_p3_ratio: Tox21 HCT-116 p53 Agonism Beta-lactamase Assay, Ratio, Phase 3 (AID 2283596)
How it was run: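 HCT116 p53-bla cells (4000/well) given compound in DMSO (217-fold dilution) after 5 h, incubated 16 h at 37C. CCF4-AM substrate 2 h at room temperature; 460/530 nm emission ratio, gain fitted against DMSO.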

[4] = TOX21_p53_BLA_p4_viability: Viability Assessment in the Tox21 HCT-116 p53 Agonism Beta-lactamase Assay, Phase 4 (AID 2283597);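 note: hits lower the luminescence signal meaning cytotoxicity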
How it was run: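 Cells plated, 5 h pre-incubation; DMSO compounds pinned (217-fold dilution); 16 h, 37C/5% CO2; CCF4-AM 2 h RT; CellTiter-Glo 30 min RT; luminescence read.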

[5] = molecular target: Cellular tumor antigen p53 (Homo sapiens) (UniProt P04637); experiment: TOX21_p53_BLA_p5_ratio: Tox21 HCT-116 p53 Agonism Beta-lactamase Assay, Ratio, Phase 5 (AID 2283599)
How it was run: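 Beta-lactamase reporter ratio (blue 460 nm over green 530 nm, 405 nm excitation) after 2 h CCF4-AM loading, in HCT-116 cells exposed 16 h at 37 C to compounds pinned at 217-fold dilution. Increases relative to DMSO baseline scored.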

[6] = TOX21_p53_BLA_p5_viability: Viability Assessment in the Tox21 HCT-116 p53 Agonism Beta-lactamase Assay, Phase 5 (AID 2283600)
How it was run: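 4000 cells/well; 5 h pre-incubation; DMSO compounds pin-transferred, 217-fold dilution; 16 h, 37C/5% CO2; CCF4-AM 2 h RT; CellTiter-Glo 30 min RT; luminescence.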

[7] = molecular target: Cellular tumor antigen p53 (Homo sapiens) (UniProt P04637); experiment: TOX21_p53_BLA_p4_ratio: Tox21 HCT-116 p53 Agonism Beta-lactamase Assay, Ratio, Phase 4 (AID 2283601)
How it was run: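 Signal is the blue/green (460nm/530nm) ratio of cleaved versus uncleaved CCF4-AM substrate, read after 2 h substrate loading. Cells were HCT116 carrying the p53-responsive beta-lactamase reporter, dosed 16 h at 37C, 5% CO2; CellTiter-Glo measured in parallel.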

Measured: AC50

N[C@H](CC(=O)O)C(=O)O
inactive: all assays above

O=C(O)Cc1ccc(-c2ccccc2)cc1
inactive: all assays above

C#CCOc1ccc2c(C)cc(=O)oc2c1
inactive: all assays above

CN1C[C@@H]2C[C@H]1CN2c1cc2c(cc1F)c(=O)c(C(=O)O)cn2C1CC1
not listed: [6]
inactive: all other assays above

CCCCCCCCS
not listed: [6]
inactive: all other assays above

C=C(C)C(=O)OCCCC
not listed: [6]
inactive: all other assays above

Cc1cc(C2CCCCC2)n(O)c(=O)c1
not listed: [6]
inactive: all other assays above

CO/N=C(\C(=O)N[C@@H]1C(=O)N2C(C(=O)O)=C(COC(C)=O)CS[C@H]12)c1csc(N)n1 (stereo in doubt)
not listed: [6]
inactive: all other assays above

CC(=O)O[Si](C)(OC(C)=O)OC(C)=O
not listed: [6]
inactive: all other assays above

CN1C(=O)CN2CCc3ccccc3C2c2cc(Cl)ccc21 (stereo not given)
inactive: [2] | [4]
active: [1] 35.6 µM | [3] 39.8 µM | [5] 22.8 µM | [7] 33.8 µM

c1ccc(-n2cnnn2)cc1
inactive: all assays above
